The values that follow come from PubChem BioAssay (Tox21).

A short description of experiment [1]: qHTS assay to identify small molecule agonists of the peroxisome proliferator-activated receptor delta (PPARd) signaling pathway - cell viability counter screen (AID 743211). Also: nearly all actives have a fitted effect of over 55% in size. Also: potency is read from the fitted curve at half-maximal effect. An outline of the steps: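 Viability of GeneBLAzer PPARd UAS-bla HEK293H cells was assessed after 17 h compound incubation at 37C, using CellTiter-Glo reagent added after the reporter read and luminescence recorded 30 min later.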

The target in experiment [2] is Peroxisome proliferator-activated receptor delta (Homo sapiens) (UniProt Q03181). As to the kind of experiment: qHTS assay to identify small molecule agonists of the peroxisome proliferator-activated receptor delta (PPARd) signaling pathway (AID 743212; calls by dose curve;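 also: HEK293H cells with PPARd UAS beta-lactamase reporter GeneBLAzer system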). The method, boiled down:
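Beta-lactamase reporter read by fluorescence (LiveBLAzer B/G FRET, 2 h, room temperature). Test agents, in DMSO, incubated at 37 C with PPARd-bla HEK293H cells.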

Experiment [3] can be described thus: qHTS assay to identify small molecule antagonists of the peroxisome proliferator-activated receptor delta (PPARd) signaling pathway - cell viability counter screen (AID 743213). Also: nearly all actives have a fitted effect of over 50% in size. Also: potency is read from the fitted curve at half-maximal effect. The method, boiled down: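 Viability counter-screen, qHTS format: PPARd-bla HEK293H, L165041 300 nM final, 17 h compound exposure at 37 C, CellTiter-Glo luminescence after 30 min RT.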

Experiment [4] deals with Peroxisome proliferator-activated receptor delta (Homo sapiens) (UniProt Q03181). As to the kind of experiment: qHTS assay to identify small molecule antagonists of the peroxisome proliferator-activated receptor delta (PPARd) signaling pathway (AID 743215; active = well fitted inhibition curve with a large enough effect in the signal ratio in the repeat runs, not every such curve was filed as active; the % refers to the signal ratio;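 also: cells stimulated with agonist L165041 at 300 nM final during compound exposure; series mostly up to about 62 µM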). The method, boiled down:
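Agonist L165041 (300 nM final) added with compound to PPARd-bla HEK293H UAS-bla reporter cells; 17 h incubation at 37 C. Read-out: LiveBLAzer FRET substrate, 2 h at room temperature, fluorescence intensity.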

The target of experiment [5] is Bile acid receptor (Homo sapiens) (UniProt Q96RI1). Kind of experiment: qHTS assay to identify small molecule antagonists of the farnesoid-X-receptor (FXR) signaling pathway (AID 743217; active = well fitted inhibition curve with a large enough effect in the signal ratio in the repeat runs, not every such curve was filed as active; the % refers to the signal ratio). The method, boiled down:
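Antagonist mode: chenodeoxycholic acid at 50 uM final stimulates a UAS-driven beta-lactamase reporter in HEK 293T FXR-bla cells during 16 h, 37C compound exposure. Read-out is FRET substrate fluorescence after 2 h at room temperature.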

The target is the same in experiment [6]. As to the kind of experiment: qHTS assay to identify small molecule agonists of the farnesoid-X-receptor (FXR) signaling pathway (AID 743220; active = well fitted activation curve with a large enough effect in the signal ratio in the repeat runs, not every such curve was filed as active; the % refers to the signal ratio; also: potency is read from the fitted curve at half-maximal effect). The method, boiled down: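 FXR-UAS-bla HEK 293T cells carrying a UAS-driven beta-lactamase reporter were plated for 5 h at 37C/5% CO2, then exposed to DMSO-dissolved Tox21 10K compounds for 16 h at 37C. A LiveBLAzer B/G FRET substrate was loaded for 2 h at room temperature before fluorescence reading.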

Experiment [7] addresses Vitamin D3 receptor (Homo sapiens) (UniProt P11473). As to the kind of experiment: qHTS assay to identify small molecule agonists of the vitamin D receptor (VDR) signaling pathway (AID 743222; calls by dose curve). The method, boiled down: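 Agonist mode, beta-lactamase reporter: fluorescence from LiveBLAzer B/G FRET substrate (2 h, room temperature) read after 16 h compound treatment at 37 C of VDR-bla cells, which were pre-incubated 4 h after seeding.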

Experiment [8] shares this target. Kind of experiment: qHTS assay to identify small molecule antagonists of the vitamin D receptor (VDR) signaling pathway (AID 743223; active = well fitted inhibition curve with a large enough effect in the signal ratio in the repeat runs, not every such curve was filed as active; the % refers to the signal ratio). The method, boiled down: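 Fluorescence from LiveBLAzer B/G FRET substrate, read after 2 h at room temperature, reflects beta-lactamase reporter activity in VDR-bla cells treated 16 h at 37C with compounds and agonist 1alpha,25-dihydroxyvitamin D3 (3 nM final).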

Experiment [9] is described as follows: qHTS assay to identify small molecule agonists of the vitamin D receptor (VDR) signaling pathway - cell viability counter screen (AID 743224). Also: nearly all actives have a fitted effect of over 50% in size. Also: potency is read from the fitted curve at half-maximal effect. The method, boiled down:
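Counter screen run in the same wells as the VDR-bla reporter assay: CellTiter-Glo luminescence, 30 min at room temperature, after 16 h compound treatment at 37C of cells pre-plated for 4 h.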

The nature of experiment [10]: qHTS assay to identify small molecule antagonists of the vitamin D receptor (VDR) signaling pathway - cell viability counter screen (AID 743225). Also: nearly all actives have a fitted effect of over 50% in size. Also: potency is read from the fitted curve at half-maximal effect. An outline of the steps: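 Cells (VDR-UAS-bla HEK 293T) are plated, rested 4 h at 37C, dosed with compound and 3 nM final 1-alpha,25-dihydroxy vitamin D3, and incubated 16 h. Viability is taken from CellTiter-Glo luminescence in the reporter wells.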

Experiment [11] is described as follows: qHTS assay to identify small molecule agonists of the NFkB signaling pathway - cell viability counter screen (AID 1159515; calls by dose curve; also: nearly all actives have a fitted effect of over 55% in size; also: potency is read from the fitted curve at half-maximal effect). An outline of the steps:
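Read by CellTiter-Glo luminescence (30 min, room temperature) in the wells also used for the beta-lactamase FRET read. ME-180 NFkB-bla cells at 2,000 per well were plated overnight, then exposed to compound for 5 hr at 37 C.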

A short description of experiment [12]: qHTS assay to identify small molecule agonists of the endoplasmic reticulum stress response signaling pathway (AID 1159516; active = well fitted activation curve with a large enough effect in the signal ratio in the repeat runs, not every such curve was filed as active; the % refers to the signal ratio; also: potency is read from the fitted curve at half-maximal effect). The method, boiled down:
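Ratiometric FRET readout (405 nm excitation; 460 and 530 nm emission) of a beta-lactamase gene driven by the ER stress response element, after 2 hr substrate loading. HeLa ESRE-bla cells were seeded overnight and treated with compounds for only 5 hr at 37 C.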

The nature of experiment [13]: qHTS assay to identify small molecule antagonists of the retinoid-related orphan receptor gamma (ROR-gamma) signaling pathway - cell viability counter screen (AID 1159520). Also: nearly all actives have a fitted effect of over 50% in size. Also: potency is read from the fitted curve at half-maximal effect. An outline of the steps:
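Tet-on ROR gamma CHO cells (1,000/well) were plated 4 hr, given compounds in DMSO for 2 hr at 37 C, then induced with 1 uM final doxycycline for 16 hr. Viability was read as ATP by CellTiter-Glo luminescence after 30 min.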

Experiment [14] concerns the target Nuclear receptor ROR-gamma (Homo sapiens) (UniProt P51449). Kind of experiment: qHTS assay to identify small molecule antagonists of the retinoid-related orphan receptor gamma (ROR-gamma) signaling pathway (AID 1159521; also: nearly all actives have a fitted effect of over 50% in size; also: potency is read from the fitted curve at half-maximal effect). An outline of the steps:
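RORγ antagonism is scored from reduced reporter luminescence in Tet-on CHO cells. Induction used 1 uM final doxycycline hyclate for 16 h at 37 C, following a 2 h compound exposure.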

Experiment [15] is described as follows: qHTS assay to identify small molecule agonists of the AP-1 signaling pathway (AID 1159526; calls by dose curve).
For experiment [16], the target named is Retinoic acid receptor RXR-alpha (Homo sapiens) (UniProt P19793). Kind of experiment: qHTS assay to identify small molecule agonists of the RXR signaling pathway (AID 1159527; calls by dose curve; also: nearly all actives have a fitted effect of over 35% in size). The method, boiled down: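 qHTS of the Tox21 10K library in GeneBLAzer RXR-alpha HEK 293T cells carrying a beta-lactamase reporter […]; 16 hr treatment, 9-cis retinoic acid as agonist control, FRET read-out.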
Chain of Retinoic acid receptor RXR-alpha (Homo sapiens) (P19793 whole entry, looked up): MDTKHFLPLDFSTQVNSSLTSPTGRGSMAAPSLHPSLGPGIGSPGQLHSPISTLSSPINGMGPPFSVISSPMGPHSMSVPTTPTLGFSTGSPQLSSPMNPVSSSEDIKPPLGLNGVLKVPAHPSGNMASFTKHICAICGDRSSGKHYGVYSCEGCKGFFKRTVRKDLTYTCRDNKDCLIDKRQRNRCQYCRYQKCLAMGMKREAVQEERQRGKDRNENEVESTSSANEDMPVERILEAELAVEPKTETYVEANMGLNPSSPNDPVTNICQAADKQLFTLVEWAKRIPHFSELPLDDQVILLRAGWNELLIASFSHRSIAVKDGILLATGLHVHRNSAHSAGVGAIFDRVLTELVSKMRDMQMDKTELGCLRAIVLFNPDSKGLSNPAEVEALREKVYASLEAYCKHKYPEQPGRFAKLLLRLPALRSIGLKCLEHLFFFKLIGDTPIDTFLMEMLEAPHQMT

A short description of experiment [17]: qHTS assay to identify small molecule agonists of the farnesoid-X-receptor (FXR) signaling pathway - cell viability counter screen (AID 743218). Also: nearly all actives have a fitted effect of over 45% in size. Also: potency is read from the fitted curve at half-maximal effect. The method, boiled down: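 Viability counter screen in the same wells: CellTiter-Glo luminescence, 30 min room-temperature incubation, measured after the beta-lactamase read. Cells were GeneBLAzer FXR-UAS-bla HEK 293T, compound-treated 16 h at 37C.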

Experiment [18] in a line: qHTS assay to identify small molecule antagonists of the farnesoid-X-receptor (FXR) signaling pathway - cell viability counter screen (AID 743221; active = well fitted cell-killing curve with a large enough effect in the repeat runs, not every such curve was filed as active; also: nearly all actives have a fitted effect of over 50% in size; also: potency is read from the fitted curve at half-maximal effect). An outline of the steps:
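Quantitative HTS of the Tox21 10K library run in parallel with the beta-lactamase reporter read. HEK 293T cells carrying a UAS-driven bla reporter got compound and 50 uM CDCA (final) for 16 h; ATP-based luminescence followed.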

Experiment [19] can be described thus: qHTS assay to identify small molecule agonists of the AP-1 signaling pathway - cell viability counter screen (AID 1159525; calls by dose curve; also: nearly all actives have a fitted effect of over 55% in size; also: potency is read from the fitted curve at half-maximal effect). The method, boiled down:
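Each titration point was normalised to DMSO and tetra n-octyl ammonium bromide controls. The read was Cell Titer Glo luminescence after 30 min at RT, following 5 h compound exposure of ME-180 AP-1-bla cells at 37 °C.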

Structures are written as SMILES. “And” between values parts separate entries of the source, which are not always exact repeats. Equal values may be shown once. Records with an inconclusive call do not appear. Unmarked numbers belong to inactive results. The source made the active and inactive calls. Unless noted, calls follow the shape of the dose curve; as a rule, active = well fitted curve in the direction sought with a large enough effect in the repeat runs; inconclusive = weak or mixed curves; inactive = no such curve, though single readings can be large; an effect the other way counts as inactive or inconclusive.

Chain of Bile acid receptor (Homo sapiens) (Q96RI1 whole entry, looked up): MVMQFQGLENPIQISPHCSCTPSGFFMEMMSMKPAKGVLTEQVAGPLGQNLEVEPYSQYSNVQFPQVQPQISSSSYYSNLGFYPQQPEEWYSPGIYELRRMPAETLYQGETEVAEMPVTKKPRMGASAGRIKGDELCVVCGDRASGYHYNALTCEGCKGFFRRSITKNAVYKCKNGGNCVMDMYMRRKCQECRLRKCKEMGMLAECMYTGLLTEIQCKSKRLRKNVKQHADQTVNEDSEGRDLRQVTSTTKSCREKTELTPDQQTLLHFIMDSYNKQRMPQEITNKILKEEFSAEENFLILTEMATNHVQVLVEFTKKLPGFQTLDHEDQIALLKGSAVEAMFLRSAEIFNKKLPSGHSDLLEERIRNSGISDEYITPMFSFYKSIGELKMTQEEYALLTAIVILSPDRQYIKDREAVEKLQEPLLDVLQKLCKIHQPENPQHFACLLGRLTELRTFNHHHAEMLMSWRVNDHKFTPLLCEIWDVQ
Chain of Vitamin D3 receptor (Homo sapiens) (P11473 whole entry, looked up): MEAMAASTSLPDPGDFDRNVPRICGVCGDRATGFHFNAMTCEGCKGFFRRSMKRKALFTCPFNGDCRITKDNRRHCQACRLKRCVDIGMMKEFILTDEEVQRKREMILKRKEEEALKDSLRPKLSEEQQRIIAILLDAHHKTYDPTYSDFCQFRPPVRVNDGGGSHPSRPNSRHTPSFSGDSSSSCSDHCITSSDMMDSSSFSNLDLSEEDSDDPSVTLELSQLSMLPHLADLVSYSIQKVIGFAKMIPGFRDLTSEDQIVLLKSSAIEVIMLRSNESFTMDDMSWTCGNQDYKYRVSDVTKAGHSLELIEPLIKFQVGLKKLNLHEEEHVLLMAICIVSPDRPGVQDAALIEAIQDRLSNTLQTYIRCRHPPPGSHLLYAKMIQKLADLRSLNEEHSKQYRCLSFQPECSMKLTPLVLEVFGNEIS
Chain of Peroxisome proliferator-activated receptor delta (Homo sapiens) (Q03181 whole entry, looked up): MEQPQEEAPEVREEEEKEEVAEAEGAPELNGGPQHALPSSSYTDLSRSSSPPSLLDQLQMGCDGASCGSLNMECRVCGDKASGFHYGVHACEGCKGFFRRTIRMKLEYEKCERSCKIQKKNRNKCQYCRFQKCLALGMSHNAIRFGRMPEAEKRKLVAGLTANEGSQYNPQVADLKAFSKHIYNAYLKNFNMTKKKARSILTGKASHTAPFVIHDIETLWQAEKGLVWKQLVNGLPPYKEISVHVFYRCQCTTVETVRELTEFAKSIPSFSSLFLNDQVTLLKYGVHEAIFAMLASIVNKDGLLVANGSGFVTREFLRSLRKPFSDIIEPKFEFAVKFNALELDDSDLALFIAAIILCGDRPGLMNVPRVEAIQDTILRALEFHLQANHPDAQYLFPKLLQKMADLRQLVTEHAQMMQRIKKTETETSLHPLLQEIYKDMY

Turning to `CCc1ccc(Br)cc1`, the Potency result in experiment [1], in experiment [2], in experiment [3], in experiment [4], in experiment [5] and in experiment [6] was “inactive” each time. For the same molecule, the Potency entry in experiment [7], in experiment [8], in experiment [9], in [10], in [11] and in experiment [12] was “inactive” throughout. Further, the Potency entry in experiment [13], in experiment [14], in [15] and in experiment [16] was “inactive” throughout.
Turning to `NC(=O)c1cccc([N+](=O)[O-])c1`, the Potency entry in experiment [2], in [3], in experiment [4], in [17], in [18] and in experiment [9] was “inactive” throughout. For the same molecule, the Potency result in experiment [10], in experiment [11], in experiment [12], in experiment [13], in experiment [14] and in experiment [15] was “inactive” throughout. In experiment [16], the Potency result is “inactive”.
For the molecule `CC(=O)Oc1cc2c(s1)CCN(C(C(=O)C1CC1)c1ccccc1F)C2` (configuration not stated), the Potency result in [1], in experiment [2], in experiment [3], in experiment [4], in experiment [17] and in experiment [7] was “inactive” in each case. For the same molecule, the Potency entry in [9], in experiment [11], in experiment [12], in experiment [13], in experiment [14] and in experiment [15] was “inactive” in each case.
Consider `CC(N=C(NC#N)Nc1ccncc1)C(C)(C)C` (configuration not stated), for which the Potency entry in [1], in experiment [3], in experiment [5], in experiment [6], in experiment [18] and in experiment [9] was “inactive” each time. In addition, the Potency entry in [10], in experiment [11], in experiment [12], in experiment [13], in [19] and in experiment [15] was “inactive” in each case. Also, the Potency result in [16] was “inactive”.
As for `Cc1ccc(N/N=c2\c(=O)cc/c(=N\Nc3ccc(S(=O)(=O)O)cc3)c2=O)c(C)c1`, the Potency entry in [1], in experiment [3], in experiment [5], in [17], in experiment [6] and in experiment [9] was “inactive” throughout. For the same molecule, the Potency entry in [10], in experiment [11], in [12], in experiment [13], in [14] and in experiment [15] was “inactive” throughout. For the same molecule, the Potency result in experiment [16] is “inactive”.
Consider `C=C(C)C(=O)OCCCCCCCCCC`, for which the Potency is 39.2 µM (active) in experiment [3] and 44 µM (active) in experiment [9]. The Potency result in [5], in experiment [18], in experiment [8], in experiment [10], in experiment [11] and in [12] was “inactive” each time. In addition, the Potency result in experiment [13], in experiment [14] and in experiment [19] was “inactive” in each case.
Take `O=C(O)c1cc(O)c2ccccc2c1O`: the Potency result in experiment [2], in experiment [5], in [18] and in experiment [12] was “inactive” throughout. In addition, the Potency is 21.9 µM (active) in [11], 17.2 µM (active) in [13], 13.7 µM (active) in experiment [14] and 4.9 µM (active) in experiment [19].
As for `O=C(O)c1cccc(C(F)(F)F)c1`, the Potency result in [1], in [2], in experiment [3], in experiment [4], in experiment [17] and in [18] was “inactive” in each case. In addition, the Potency entry in [7], in [9], in [10], in experiment [11], in experiment [12] and in [13] was “inactive” each time. The Potency result in [19] and in [15] was “inactive” throughout.
As for `CCCC(=O)OCCc1ccccc1`, the Potency result in experiment [1], in [2], in experiment [3], in experiment [4], in experiment [17] and in experiment [7] was “inactive” in each case. The Potency result in experiment [9], in [10], in experiment [11], in experiment [12], in experiment [13] and in experiment [14] was “inactive” in each case. The Potency result in experiment [15] and in experiment [16] was “inactive” throughout.
For `Cc1c2ccccc2c(C)c2c1ccc1ccccc12`, the Potency in experiment [1] is 48.5 µM (active) and 38.9 µM (active); in experiment [3], 21.9 µM (active); in [17], 21.9 µM (active); in experiment [6], 48.5 µM (active); in [18], 43.6 µM (active); in experiment [10] it was 43.2 µM (active) and 19.5 µM (active). The Potency in [11] was 12.2 µM (active); in [12], 43.2 µM (active); in [13], 60.5 µM (active) and 27.3 µM (active); in experiment [14], 24.1 µM (active) and 21.7 µM (active). In addition, in experiment [19], the Potency entry was “inactive”.
In the case of `C#C[C@]1(O)CC[C@H]2[C@@H]3[C@H](C)CC4=C(CCC(=O)C4)[C@H]3CC[C@@]21C`, the Potency result in experiment [2], in experiment [3], in experiment [17], in experiment [18], in [8] and in experiment [9] was “inactive” in each case. The Potency result in experiment [10], in experiment [11], in experiment [12], in [13], in [19] and in experiment [15] was “inactive” in each case.
